Data on 49 molecules can be found in PubChem BioAssay AID1851 (National Center for Advancing Translational Sciences (NCATS), 2009).

Several values for one entry are separate records, joined by “and”; a condition that tells them apart may be missing. Equal entries are not always repeated. In all, about 16,000 compounds went through this assay and about 5,700 (36%) were called active. Not shown: some 24% with an inconclusive outcome. This is one part of the list. A number with no mark means an inactive call. The call rests on the fitted dose curve; in most records, active means well fitted curve in the direction sought with a large enough effect; inconclusive means small, poorly fitted or top-dose-only effect, or effect the other way; inactive means no such curve, though single readings can be large or run the other way. Peptide text beside a SMILES is read from it.
On the % scale 0 is the no-effect control and ±100 the full control effect.

Chain of Cytochrome P450 1A2 (Homo sapiens) (P05177 whole entry, looked up): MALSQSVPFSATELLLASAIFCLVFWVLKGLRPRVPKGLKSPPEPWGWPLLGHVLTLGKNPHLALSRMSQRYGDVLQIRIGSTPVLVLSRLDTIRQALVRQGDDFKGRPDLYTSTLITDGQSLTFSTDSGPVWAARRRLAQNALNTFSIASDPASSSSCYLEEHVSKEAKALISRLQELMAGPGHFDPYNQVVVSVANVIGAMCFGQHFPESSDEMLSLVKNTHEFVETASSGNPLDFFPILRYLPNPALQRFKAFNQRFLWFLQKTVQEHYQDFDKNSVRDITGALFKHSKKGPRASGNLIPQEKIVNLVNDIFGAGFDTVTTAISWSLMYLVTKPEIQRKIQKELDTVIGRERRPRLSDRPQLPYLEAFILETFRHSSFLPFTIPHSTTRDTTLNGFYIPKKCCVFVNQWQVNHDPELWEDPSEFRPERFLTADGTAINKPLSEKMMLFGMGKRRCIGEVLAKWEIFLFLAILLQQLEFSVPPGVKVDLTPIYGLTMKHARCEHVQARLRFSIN

This assay concerns the target Cytochrome P450 1A2 (Homo sapiens) (UniProt P05177). Nature of the assay: Cytochrome panel assay with activity outcomes. Particulars: recombinant CYP, pro-luciferin dealkylation, luminescence, p450-cyp1a2; series mostly up to 57.1 µM; activity, negative = inhibition: at the top concentration.
As a reminder, the AC50 is the midpoint of the concentration-response curve, whichever way the signal moves. Consider `COc1ccccc1-c1cc(NCc2ccccc2)ncn1`, for which the AC50 was 2.51 µM (active). Regarding `CCOC(=O)C1=C(C)Nc2ncnn2C1c1cccnc1` (centres undefined), the “activity, negative = inhibition” value was -18.6%.

In the case of `Cn1c(=S)c2[nH]c(SCCN3CCCC3)nc2n(C)c1=O`, the activity, negative = inhibition was -29.7% [at 2.29 µM].

For the molecule `Cc1cnc(CNc2ccnc(-c3ccoc3)n2)cn1`, the AC50 is 12.6 µM (active). Regarding `O=C1C=C[C@@H](O)[C@H]2[C@@H]3C(=O)N(c4cccc(Oc5ccccc5)c4)C(=O)[C@@H]3CC[C@H]12`, the activity, negative = inhibition is -5.61% [at 11.4 µM].

Regarding `COC(=O)[C@@H]1[C@@H](O)[C@]2(O)c3ccccc3O[C@]2(c2ccccc2)[C@H]1c1ccccc1`, the activity, negative = inhibition was -6.42% [at 11.4 µM]. Regarding `COc1ccc2nc(/N=C\N(C)C)sc2c1`, the AC50 is 0.631 µM (active). As to `Cc1sc(NC(=O)c2ccco2)c(C(c2cccnc2)N2CCN(C)CC2)c1C` (centres undefined), the “activity, negative = inhibition” value is -7.13%. For `Cc1ccc(NC2c3ncccc3C(=O)N2Cc2ccc(F)cc2)cc1` (centres undefined), the AC50 is 11.2 µM (active). For the molecule `O=C(O)CCc1nc(-c2ccccc2-n2cccc2)no1`, the activity, negative = inhibition was -17.3% [at 2.29 µM]. As for `CCCCOc1ccc(CNn2c(C)nc3ccccc3c2=O)cc1`, the AC50 was 15.8 µM (active). Regarding `N#Cc1ccc(-c2ccc(F)cc2)nc1Sc1ccccc1`, the half-maximal activity concentration (AC50) is 0.891 µM (active). Regarding `O=C(COC(=O)c1cccnc1)c1ccc(Cl)c(Cl)c1`, the AC50 is 0.891 µM (active). Regarding `CN(C)[C@H]1C(=O)C(C(=O)NCN2CCCC2)=C(O)[C@]2(O)C(=O)C3=C(O)c4c(O)cccc4[C@](C)(O)[C@H]3C[C@H]12`, the activity, negative = inhibition was -17.5% [at 11.4 µM]. On to `S=C(NCc1ccccn1)Nc1cccc(Cl)c1`, for which the AC50 was 2.82 µM (active). With `COc1ccc(C(=O)N2CCC3(CC2)CN(C(=O)NC(C)C)C3)cc1`, the “activity, negative = inhibition” value was -6.35%. For `CCn1c(SCC(=O)NC2CCCCC2)nnc1-c1cc2cccc(OC)c2o1`, the half-maximal activity concentration (AC50) was 8.91 µM (active). With `O=C(O)CCC(=O)Nc1ccc(C(=O)N2CCCCC2)cc1`, the “activity, negative = inhibition” value is -4.13%. Still for that read-out and setting: then `COc1ccccc1C(c1nnnn1C(C)(C)C)N1CCCc2ccccc21` (centres undefined), with -8.86%; and `Cc1ccnc(N)c1`, with -19.7%.

`O=c1c(-c2ccc(Cl)cc2)nc2cnc(N3CCOCC3)nc2n1C[C@H]1CCCO1`: the AC50 is 2 µM (active). Take `O=c1c(-c2nc3ccccc3s2)cccn1Cc1ccccc1`: the AC50 is 1.78 µM (active). For `C[C@H](CO)NC(=O)[C@@H]1C[C@H]1[C@@H](NP(=O)(c1ccccc1)c1ccccc1)c1ccccc1`, the “activity, negative = inhibition” value was -9.59%. For `CCOCCCn1cnc2c([nH]c3cc(OC)ccc32)c1=O`, the concentration at half-maximal activity (AC50) was 2 µM (active). `COc1cccc(C(C(=O)Nc2ccc(F)cc2)N(C(=O)Cn2nnc3ccccc32)C2CC2)c1` (centres undefined): the “activity, negative = inhibition” value was -8.22%. As to `O=C1S/C(=C/c2ccc(N3CCOCC3)o2)C(=O)N1Cc1ccc(F)cc1`, the half-maximal activity concentration (AC50) is 3.55 µM (active). Regarding `CNc1cc(CSC)nc(SCc2ccc(Cl)c(Cl)c2)n1`, the AC50 is 4.47 µM (active).

Regarding `C[N+]1(NCC[N@@+]2(C)CCc3ccccc3C2)CCCCC1`, the activity, negative = inhibition was -12.7% [at 11.4 µM]. Consider `Cc1ccc2nc(/C(C#N)=C\c3ccc(OC(=O)c4cccs4)cc3)[nH]c2c1`, for which the AC50 was 2.51 µM (active).

With `O=C(NNc1nc2ccccc2s1)C1CC1`, the AC50 was 20 µM (active). The same measure, in the same setting: under `CCN(CCCNC(=O)CC(C(=O)N1CCc2ccccc21)n1ccnc1)c1ccccc1` (centres undefined) stands 3.16 µM (active); under `Cc1ccc(/C=C/c2ccc(=O)n(Cc3ccc(Cl)cc3Cl)n2)cc1`, 10 µM (active). In the case of `CCCN(CC1CC1)c1nc(C)nc(Nc2c(Cl)cc(Cl)cc2Cl)c1Cl`, the “activity, negative = inhibition” value is -15.7%. `CCOc1ccc(-n2c(SCC(=O)Nc3ccc(OC)cc3)nc3c(c2=O)SCC3)cc1`: the “activity, negative = inhibition” value was -13.7%. On to `O=S(=O)(Nc1ccc2oc(-c3ccccc3)nc2c1)c1ccccc1`, for which the AC50 was 5.01 µM (active). Still for that read-out and setting: under `O=c1oc2cc(Oc3ccc(C(F)(F)F)cc3[N+](=O)[O-])ccc2c2c1CCCC2` stands “inactive”.

For `CC(C)C[C@H]1C(=O)N2CCC[C@@H]2[C@]2(O)O[C@](NC(=O)[C@@H]3C=C4c5cccc6[nH]c(Br)c(c56)C[C@H]4N(C)C3)(C(C)C)C(=O)N12`, the “activity, negative = inhibition” value is -8.76%. `CC(=O)N[C@@H](CC(=O)O)C(=O)N[C@@H](CCC(=O)O)C(=O)O` (Ac-Asp-Glu-OH): the AC50 result is “inactive”. Turning to `CCCCc1cc(=O)oc2cc(OCC(=O)N(CC)CC)ccc12`, the AC50 is 12.6 µM (active).

As to `COC(=O)[C@@H]1CC[C@H](C)[C@@H](c2ccc(C)cc2)N1C(=O)c1ccc(/C=N\O[C@@H](C)c2cn([C@H](CO)Cc3ccccc3)nn2)cc1`, the activity, negative = inhibition was -8.03% [at 11.4 µM] and -18.7% [at 11.4 µM]. The same measure, in the same setting: under `COc1ccc(/C=C2\SC(=O)N(CCNC(=O)C3CC(=O)N(c4ccccc4)C3)C2=O)cc1` (centres undefined) stands -15.8%.

Regarding `CCN(CC)CCOC(=O)c1ccc(N)cc1`, the AC50 result is “inactive”. Take `COc1ccc2c3c([nH]c2c1)[C@H]1C[C@@H]2[C@@H](C[C@@H](O)[C@H](OC)[C@H]2C(=O)O)CN1CC3`: the activity, negative = inhibition was -1.02% [at 11.4 µM]. The same measure, in the same setting: then `O=S(=O)(c1ccccc1S(=O)(=O)N1CCCCC1)N1CCCCC1`, with -15.2%; and `COC(=O)[C@@H]1CC[C@H](C)[C@@H](c2ccc(C)cc2)N1C(=O)c1ccc(/C=N\O[C@@H]2O[C@H](COC(C)=O)[C@H](OC(C)=O)[C@H](OC(C)=O)[C@H]2OC(C)=O)cc1`, with -1.33% [at 11.4 µM]; and `O=C(Nc1ccccc1)N1CC[C@@]2(CCCN(C(=O)c3cnccn3)C2)C1`, with -8.64%. For `Cc1ccc(C(C)C)n1C(=O)OC(C)(C)C`, the activity, negative = inhibition is 6.74% [at 11.4 µM]. Regarding `CCOC(=O)c1cc2c(C)n(-c3ccc(C)cc3)c(C)c2ccc1=O`, the half-maximal activity concentration (AC50) is 12.6 µM (active). With `Cc1ccc(CSc2nnc(-c3ccncc3)n2CC2CCCO2)cc1` (centres undefined), the “activity, negative = inhibition” value is -21.2%.
